# Reference: PubChem BioAssay (NCATS)
# Several values for one entry are separate records, joined by “and”; a condition that tells them apart may be missing. Equal entries are not always repeated. Results filed as inconclusive are left out. Entries that show only a call come without a potency. Activity calls are given as the source filed them. Calls follow the shape of the dose curve; as a rule, active = well fitted curve in the direction sought with a large enough effect; inconclusive = small, poorly fitted or top-dose-only effect, or another doubt; inactive = no such curve, though single readings can be large; an effect the other way counts as inactive or inconclusive.
# Target: Cellular tumor antigen p53 (Homo sapiens) (UniProt P04637)
# Sequence (P04637 whole entry, looked up): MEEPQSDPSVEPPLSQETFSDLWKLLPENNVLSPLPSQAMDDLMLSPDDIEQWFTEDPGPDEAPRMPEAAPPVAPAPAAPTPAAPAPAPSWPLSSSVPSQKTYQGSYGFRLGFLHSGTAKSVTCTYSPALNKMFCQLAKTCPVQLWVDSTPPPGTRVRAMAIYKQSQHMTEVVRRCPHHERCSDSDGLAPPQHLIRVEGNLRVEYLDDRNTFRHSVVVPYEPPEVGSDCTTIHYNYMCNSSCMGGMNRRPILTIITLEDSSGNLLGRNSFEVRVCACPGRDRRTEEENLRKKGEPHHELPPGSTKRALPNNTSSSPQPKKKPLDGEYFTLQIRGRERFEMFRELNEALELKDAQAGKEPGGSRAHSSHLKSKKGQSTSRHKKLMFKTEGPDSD
# Experiment: Primary qHTS for small molecule compounds that upregulate eGFP-tagged delta133p53alpha (in N-terminal) cells. (AID 2060322); also: nearly all actives have a fitted effect of over 75% in size
# Details: NCI-H358 eGFP-delta133p53alpha fluorescence, 24 h; activation: hits give high values
# In short: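 NCI-H358 cells pre-induced 24 h with 10 ng/ml doxycycline to express N-terminal eGFP-delta133p53alpha, then dosed 24 h at 37C without doxycycline; fixed, Hoechst-stained, GFP intensity by laser scanning cytometry, normalized to DMSO (0%) and 57.5 uM 5-azacytidine (100%).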
# Potency is read from the fitted curve at half-maximal effect.
SMILES,activation,Potency
COc1ccc2[nH]c(S(=O)Cc3ncc(C)c(OC)c3C)nc2n1 (stereo unspecified),10.7% (inactive) and 10% (inactive),
O=C(O)c1cc(I)ccc1NC(=O)[C@H](Cc1ccccc1)NCc1ccccc1,-19.7% (inactive),
CC(C)CC(=O)n1cc(C(N)=O)c(=O)cc1C(O)c1ccccc1 (stereo unspecified),-1.53% (inactive),
COc1ccc(-c2nc3ccc(C4=NNC(=O)CC4C)cc3[nH]2)cc1 (stereo unspecified),15.8% (inactive),
Cc1c(CN(C)C(=O)/C=C/c2cnc3c(c2)CCC(=O)N3)oc2ccccc12,8.33% (inactive),
C[C@@H]1O[C@@H](O[C@@H]2\C=C/C=C\C=C/C=C\C[C@H](C)OC(=O)/C=C\[C@H]3O[C@@H]3C[C@H](O)C[C@]3(O)C[C@@H](O)[C@@H](C(=O)O)[C@H](C2)O3)[C@H](O)[C@H](N)[C@@H]1O,17.7% (inactive),
O=C(NCc1cccs1)c1cc2nc(-c3ccco3)cc(C(F)(F)Cl)n2n1,0.477% (inactive),
O=C(Nc1ccc(-c2ccc(Cl)c(Cl)c2)cc1)C1=C(O)c2ccccc2S(=O)(=O)N1,-5.73% (inactive),
C#Cc1cccc(Nc2nc3cc(C(=O)O)ccc3c3cncnc23)c1,8.04% (inactive),
O=C(O)c1cc(O)c2cccc(O)c2c1O[C@@H]1O[C@H](CO)[C@@H](O)[C@H](O)[C@H]1O,-20.5% (inactive),
Cc1c2cc(c(C(=O)O)c1C)OC1OC(C(O)C(O)C1O)C(O)C(O)C1OC(O2)C(O)C(O)C1O (stereo unspecified),-5.34% (inactive),
CC1=C2C[C@@]3(C)C(CCC[C@@H]3C)C(O)C2OC1=O (stereo partly specified),-15.3% (inactive),
CN(Cc1ccc(C(=O)O)cc1)c1ccc(OCc2c(-c3c(Cl)cccc3Cl)noc2C2CC2)nc1C(F)(F)F,-10.5% (inactive),
C=CC(=O)Nc1ccc(CN2C(=O)N(c3cc(OC)cc(OC)c3)Cc3cnc(Nc4ccc(N5CCN(C)CC5)cc4)nc32)cc1,,13.5 µM (active)
CC(/C=C/C=C(\C)C(=O)O[C@@H]1O[C@H](CO[C@@H]2O[C@H](CO)[C@@H](O)[C@H](O)[C@H]2O)[C@@H](O)[C@H](O)[C@H]1O)=C\C=C\C=C(C)\C=C\C=C(/C)C(=O)O[C@@H]1C[C@](O)(C(=O)O)C[C@@H](O)[C@H]1OC(=O)/C=C/c1ccc(O)c(O)c1,16% (inactive),
C[C@H](Nc1ncnc2nc[nH]c12)c1cc2cccc(Cl)c2c(=O)n1-c1ccccc1,7% (inactive),
O=C(NN1CCCCC1)c1nn(-c2ccc(Cl)cc2Cl)c(-c2ccc(C#Cc3ccc(C(F)(F)F)cc3)s2)c1CNS(=O)(=O)N1CCCC1,-21% (inactive),
COc1ccc([C@@]2(O)c3c(ccc4c3OC(C)(CCC=C(C)C)C=C4)NC(=O)[C@@H]2OC)cc1 (stereo partly specified),-6.87% (inactive),
CCCc1cc2c(N3CCN(C4=NCC(C)(C)S4)CC3)ncnc2s1,-16.2% (inactive),
CC(=O)OC[C@@]12C(=O)C[C@@H](C)[C@]3(C[C@@H](c4ccoc4)O[C@H]3OC(C)=O)[C@H]1CCC[C@]21CO1,11.5% (inactive),
CC(=O)NC1C(OC(C)(C)C2CCC3(C)C=C(C4CCC5C4(C)CC(O)C4OC(C(C)(C)O)CCC45C)CCC3O2)OC(CO)C(O)C1O (stereo unspecified),-3.05% (inactive),
COC(=O)[C@H](c1ccccc1Cl)N1CCC2SC(=O)C=C2C1 (stereo partly specified),16.3% (inactive),
C/C=C/CCC1Cc2cc(O)c(CCCC)c(O)c2C(=O)O1 (stereo unspecified),-16% (inactive),
COc1cccc2nc(-c3cccs3)nc(NN3C(=O)C=C(C)C3=O)c12,,19.3 µM (active)
CCc1c(Cl)c(O)c(Cl)c(O)c1C(=O)O[C@H]1[C@H](O)[C@H](OC)[C@H](OC/C2=C\C=C\C[C@H](O)/C(C)=C\[C@H](CC)[C@@H](O[C@@H]3OC(C)(C)[C@@H](OC(=O)C(C)C)[C@H](O)[C@@H]3O)/C(C)=C/C(C)=C/C[C@@H]([C@@H](C)O)OC2=O)O[C@@H]1C,-0.333% (inactive),
COCc1c(O)c(C(=O)O)c(C)c2c1OC(=O)c1c(C)cc(O)c(CO)c1O2,0.893% (inactive),

# Target: Retinaldehyde dehydrogenase 3 (Homo sapiens) (UniProt P47895)
# Experiment: qHTS for Inhibitors of the Aldehyde Dehydrogenase Family (ALDH1A3) Primary screen (AID 2061315)
# Details: ALDH inhibition qHTS; series mostly up to 56 µM
row,SMILES,Potency
1,COc1ccc(S(=O)(=O)Nc2nc(-c3cccc([N+](=O)[O-])c3)cs2)cc1OC,inactive
2,O=C(Cc1c(F)cccc1F)Nc1cc(OCc2ccc(Cl)cc2)ccn1,inactive
3,COc1cc(CCc2ccc(OCC=C(C)C)cc2)cc(OC)c1OC,inactive
4,CC(O)C1C(=O)N2C(C(=O)O)=C(SC3CNC(C(=O)N(C)C)C3)C(C)C12 (stereo unspecified),inactive
5,Clc1ccc(C(Cn2ccnc2)OCc2c(Cl)cccc2Cl)c(Cl)c1 (stereo unspecified),inactive
6,CC[C@H](C)/C=C(C)/C=C/C(=O)Cc1cc(O)c(C)c(O)c1C=O,inactive
7,O=C(O)c1cc2cccc([N+](=O)[O-])c2[nH]1,inactive
8,C=C/C=C/[C@@H]1OC[C@H](/C=C/C=C/C)[C@H]1O,inactive
9,Nc1ccccc1NC(=O)c1ccc(CNc2nccc(-c3cccnc3)n2)cc1,inactive
10,CC[C@H](Nc1ncnc2nc[nH]c12)c1nc2cccc(F)c2c(=O)n1-c1ccccc1,inactive
11,C[C@@H]1C[C@@H]2O[C@H]2/C=C\C=C\C(=O)Cc2c(Cl)c(O)cc(O)c2C(=O)O1,inactive
12,C/C(=C\CCC1(C)C2CCC(C2)C1(C)O)C(=O)O (stereo unspecified),inactive
13,C=C1C(O)C(O)C2(CC3C(C)=CCC4C(C)(C(=O)O)CCCC34C)OC2C1O (stereo unspecified),inactive
14,C/C(=C\Cc1c(O)c(Cl)c(C)c(C=O)c1O)CC/C=C(\C)[C@H]1CC(=O)C(C)(C)O1,inactive
15,COc1ccc2[nH]c(S(=O)Cc3ncc(C)c(OC)c3C)nc2n1 (stereo unspecified),inactive
16,O=C(O)c1cc(I)ccc1NC(=O)[C@H](Cc1ccccc1)NCc1ccccc1,inactive
17,CC(C)CC(=O)n1cc(C(N)=O)c(=O)cc1C(O)c1ccccc1 (stereo unspecified),inactive
18,COc1ccc(-c2nc3ccc(C4=NNC(=O)CC4C)cc3[nH]2)cc1 (stereo unspecified),inactive
19,Cc1c(CN(C)C(=O)/C=C/c2cnc3c(c2)CCC(=O)N3)oc2ccccc12,inactive
20,C[C@@H]1O[C@@H](O[C@@H]2\C=C/C=C\C=C/C=C\C[C@H](C)OC(=O)/C=C\[C@H]3O[C@@H]3C[C@H](O)C[C@]3(O)C[C@@H](O)[C@@H](C(=O)O)[C@H](C2)O3)[C@H](O)[C@H](N)[C@@H]1O,inactive

row,SMILES,Potency
1,O=C(NCc1cccs1)c1cc2nc(-c3ccco3)cc(C(F)(F)Cl)n2n1,inactive
2,O=C(Nc1ccc(-c2ccc(Cl)c(Cl)c2)cc1)C1=C(O)c2ccccc2S(=O)(=O)N1,inactive
3,C#Cc1cccc(Nc2nc3cc(C(=O)O)ccc3c3cncnc23)c1,inactive
4,O=C(O)c1cc(O)c2cccc(O)c2c1O[C@@H]1O[C@H](CO)[C@@H](O)[C@H](O)[C@H]1O,6.31 µM (active)
5,Cc1c2cc(c(C(=O)O)c1C)OC1OC(C(O)C(O)C1O)C(O)C(O)C1OC(O2)C(O)C(O)C1O (stereo unspecified),inactive
6,CC1=C2C[C@@]3(C)C(CCC[C@@H]3C)C(O)C2OC1=O (stereo partly specified),inactive
7,CN(Cc1ccc(C(=O)O)cc1)c1ccc(OCc2c(-c3c(Cl)cccc3Cl)noc2C2CC2)nc1C(F)(F)F,inactive
8,C=CC(=O)Nc1ccc(CN2C(=O)N(c3cc(OC)cc(OC)c3)Cc3cnc(Nc4ccc(N5CCN(C)CC5)cc4)nc32)cc1,inactive
9,CC(/C=C/C=C(\C)C(=O)O[C@@H]1O[C@H](CO[C@@H]2O[C@H](CO)[C@@H](O)[C@H](O)[C@H]2O)[C@@H](O)[C@H](O)[C@H]1O)=C\C=C\C=C(C)\C=C\C=C(/C)C(=O)O[C@@H]1C[C@](O)(C(=O)O)C[C@@H](O)[C@H]1OC(=O)/C=C/c1ccc(O)c(O)c1,inactive
10,C[C@H](Nc1ncnc2nc[nH]c12)c1cc2cccc(Cl)c2c(=O)n1-c1ccccc1,inactive
11,O=C(NN1CCCCC1)c1nn(-c2ccc(Cl)cc2Cl)c(-c2ccc(C#Cc3ccc(C(F)(F)F)cc3)s2)c1CNS(=O)(=O)N1CCCC1,inactive
12,COc1ccc([C@@]2(O)c3c(ccc4c3OC(C)(CCC=C(C)C)C=C4)NC(=O)[C@@H]2OC)cc1 (stereo partly specified),inactive
13,CCCc1cc2c(N3CCN(C4=NCC(C)(C)S4)CC3)ncnc2s1,inactive
14,CC(=O)OC[C@@]12C(=O)C[C@@H](C)[C@]3(C[C@@H](c4ccoc4)O[C@H]3OC(C)=O)[C@H]1CCC[C@]21CO1,inactive
15,CC(=O)NC1C(OC(C)(C)C2CCC3(C)C=C(C4CCC5C4(C)CC(O)C4OC(C(C)(C)O)CCC45C)CCC3O2)OC(CO)C(O)C1O (stereo unspecified),inactive
16,COC(=O)[C@H](c1ccccc1Cl)N1CCC2SC(=O)C=C2C1 (stereo partly specified),inactive
17,C/C=C/CCC1Cc2cc(O)c(CCCC)c(O)c2C(=O)O1 (stereo unspecified),inactive
18,COc1cccc2nc(-c3cccs3)nc(NN3C(=O)C=C(C)C3=O)c12,inactive
19,CCc1c(Cl)c(O)c(Cl)c(O)c1C(=O)O[C@H]1[C@H](O)[C@H](OC)[C@H](OC/C2=C\C=C\C[C@H](O)/C(C)=C\[C@H](CC)[C@@H](O[C@@H]3OC(C)(C)[C@@H](OC(=O)C(C)C)[C@H](O)[C@@H]3O)/C(C)=C/C(C)=C/C[C@@H]([C@@H](C)O)OC2=O)O[C@@H]1C,inactive
20,COCc1c(O)c(C(=O)O)c(C)c2c1OC(=O)c1c(C)cc(O)c(CO)c1O2,inactive
